Assay results taken from PubChem BioAssay (NCATS).
Values joined by “and” are separate entries in the source; they are usually repeats but may differ in a detail not shown here. Identical values can stand only once. Results filed as inconclusive are left out. A call without a number means that no potency is given here. Active and inactive are the calls of the source. Unless noted, calls come from the whole dose curve.

How the values were obtained:
[1] = qHTS assay for small molecule agonists of retinoid X receptor alpha signaling (AID 588544); conditions: HEK293T RXRa-UAS-bla, beta-lactamase reporter, 18 h; 530 nm emission
[2] = biological target: Retinoic acid receptor RXR-alpha (Homo sapiens) (UniProt P19793); assay: as above; conditions: HEK293T RXRa-UAS-bla, beta-lactamase reporter, 18 h; series mostly up to 76.7 µM
Sequence of Retinoic acid receptor RXR-alpha (Homo sapiens) (P19793 whole entry, looked up): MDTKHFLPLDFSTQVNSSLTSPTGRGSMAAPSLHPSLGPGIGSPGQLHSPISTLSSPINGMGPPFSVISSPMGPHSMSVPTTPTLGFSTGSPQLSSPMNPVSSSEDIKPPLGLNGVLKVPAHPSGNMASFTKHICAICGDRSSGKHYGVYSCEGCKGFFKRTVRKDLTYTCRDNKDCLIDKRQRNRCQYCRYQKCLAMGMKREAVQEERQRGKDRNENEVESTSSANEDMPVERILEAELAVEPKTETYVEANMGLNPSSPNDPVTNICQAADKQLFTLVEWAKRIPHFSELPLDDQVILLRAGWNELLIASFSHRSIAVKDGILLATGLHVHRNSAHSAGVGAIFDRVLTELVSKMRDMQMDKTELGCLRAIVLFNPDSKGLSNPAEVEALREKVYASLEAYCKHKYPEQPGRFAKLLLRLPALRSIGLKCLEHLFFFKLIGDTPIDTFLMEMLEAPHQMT

[3] = biological target: Thyroid hormone receptor beta (Homo sapiens) (UniProt P10828); assay: qHTS assay for small molecule agonists of thyroid hormone receptor beta signaling (AID 588545); conditions: TR-UAS-bla GripTite HEK 293, beta-lactamase ratio, agonist mode, 18 h, percent of T3 response, DMSO as zero; series mostly up to 76.7 µM
Sequence of Thyroid hormone receptor beta (Homo sapiens) (P10828 whole entry, looked up): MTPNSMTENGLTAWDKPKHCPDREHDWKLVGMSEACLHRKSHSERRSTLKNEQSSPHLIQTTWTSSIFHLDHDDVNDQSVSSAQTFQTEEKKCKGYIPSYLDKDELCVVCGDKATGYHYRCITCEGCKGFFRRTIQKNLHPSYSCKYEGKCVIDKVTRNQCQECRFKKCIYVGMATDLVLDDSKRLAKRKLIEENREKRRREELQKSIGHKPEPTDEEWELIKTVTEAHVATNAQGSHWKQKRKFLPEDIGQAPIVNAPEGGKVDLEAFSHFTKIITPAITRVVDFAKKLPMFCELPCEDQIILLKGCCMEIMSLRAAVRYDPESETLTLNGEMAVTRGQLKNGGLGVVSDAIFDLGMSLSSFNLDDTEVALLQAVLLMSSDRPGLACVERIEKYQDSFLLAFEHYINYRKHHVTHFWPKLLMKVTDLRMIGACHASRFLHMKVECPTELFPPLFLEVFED
Outline: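 TR-UAS-bla-GripTite HEK 293 cells in medium with 2% charcoal/dextran FBS, 0.1 mM NEAA and 1 mM sodium pyruvate were treated with titrated compounds for 18 hrs at 37 C. Beta-lactamase reporter was read with CCF4 dye (ex 405, em 460/530 nm); EC50 from Hill fits.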

[4] = qHTS assay for small molecule antagonists of retinoid X receptor alpha signaling (AID 588546; active = well fitted inhibition curve with a large enough effect in the signal ratio, with a control signal flat, not every such curve was filed as active; the % refers to the signal ratio;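 note: cells stimulated with 9-cis-retinoic acid as agonist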); conditions: HEK293T RXRa-UAS-bla, beta-lactamase ratio, antagonist mode; measured here: W530 green channel, cytotoxicity proxy
Outline: (§1)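 Beta-lactamase reporter inhibition, read as CCF4 fluorescence ratio (ex 405, em 460/530 nm) after 2 h at RT. HEK293T UAS-bla cells, 2500/well, were stimulated with 9-cis-RA at 500 or 100 nM final alongside test compound for 18 h at 37 C.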

[5] = biological target: Retinoic acid receptor RXR-alpha (Homo sapiens) (UniProt P19793); assay: as above; conditions: HEK293T RXRa-UAS-bla, beta-lactamase ratio, antagonist mode
Outline: as §1

[6] = biological target: Thyroid hormone receptor beta (Homo sapiens) (UniProt P10828); assay: qHTS assay for small molecule antagonists of thyroid hormone receptor beta signaling (AID 588547; active = well fitted inhibition curve with a large enough effect in the signal ratio, with a control signal flat, not every such curve was filed as active; the % refers to the signal ratio;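 note: cells stimulated with 0.4 nM T3 agonist during compound exposure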); conditions: TR-UAS-bla HEK293, beta-lactamase ratio, antagonist mode, 18 h
Outline: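 TR-UAS-bla GripTite HEK293 cells in 2% charcoal/dextran FBS medium were preincubated 4 h at 37 C, given compound (0.59 nM to 92 uM) plus 0.4 nM T3 (final) for 18 h, then CCF4 for 2 h at RT; Hill fit gave IC50.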

[7] = qHTS assay for small molecule agonists of the antioxidant response element (ARE) signaling pathway (AID 651741; active = well fitted activation curve with a large enough effect in the signal ratio; the % refers to the signal ratio; note: potency is the fitted concentration of half-maximal effect); conditions: HepG2 ARE-bla reporter, beta-lactamase FRET ratio, 16 h; series mostly up to 96 µM
Outline: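 Reporter: beta-lactamase under ARE, stably in HepG2. Exposure: 16 h, 37 C, compounds delivered in DMSO by pin tool after 5 h cell preincubation. Readout: FRET substrate fluorescence after 2 h at RT.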

[8] = qHTS assay for small molecule activators of the p53 signaling pathway (AID 651743; active = well fitted activation curve with a large enough effect in the signal ratio, not every such curve was filed as active; the % refers to the signal ratio); conditions: HCT-116 p53RE-bla, beta-lactamase FRET ratio, 16 h; stronger effect = higher value
Outline: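 Agonist-mode quantitative HTS in HCT-116 cells carrying a p53-response-element beta-lactamase reporter; 16 h compound treatment at 37 C, then FRET substrate loading for 2 h at room temperature and fluorescence read.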

[9] = qHTS assay for small molecule disruptors of the mitochondrial membrane potential - 5 hr assay (AID 651755); conditions: JC-1-type ratio dye; series mostly up to 92.2 µM; note: nearly all actives have a fitted effect of over 40% in size
Outline: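 Seed HepG2 overnight, add compound, incubate 5 hr at 37C and 5% CO2, stain 30 min with Mito-MPS, then measure monomer (490/535 nm) and aggregate (540/590 nm) fluorescence.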

[10] = biological target: Tumor necrosis factor (Homo sapiens) (UniProt P01375); assay: qHTS assay to identify small molecules that stimulate Tumor Necrosis Factor-alpha (TNF-alpha) secretion (AID 651757; active = well fitted curve in the direction sought with a large enough effect in the signal ratio; the % refers to the signal ratio); conditions: Human cells, HTRF 665/615 ratio; series mostly up to 92.2 µM
Sequence of Tumor necrosis factor (Homo sapiens) (P01375 whole entry, looked up): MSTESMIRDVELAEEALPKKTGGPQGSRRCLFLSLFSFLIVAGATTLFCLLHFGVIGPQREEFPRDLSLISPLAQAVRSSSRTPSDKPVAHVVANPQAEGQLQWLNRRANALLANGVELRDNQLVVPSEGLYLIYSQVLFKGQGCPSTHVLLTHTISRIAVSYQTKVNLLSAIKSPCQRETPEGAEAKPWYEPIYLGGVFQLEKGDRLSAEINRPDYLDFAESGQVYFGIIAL
Outline: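 Human monocytic THP-1 cells are plated, treated with compound and held at 37 C for 17 hrs. Labeled anti-TNF-alpha antibody mixture is then added; after 3 hr at room temperature, TR-FRET signal reports secreted TNF-alpha.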

[11] = qHTS assay for environmental chemicals that activate the Aryl hydrocarbon Receptor (AhR) signaling pathway (AID 651777; active = well fitted curve in the direction sought with a large enough effect; an effect the other way counts as inactive or inconclusive; note: nearly all actives have a fitted effect of over 15% in size); conditions: 1A2-DRE human hepatoma cells, luciferase, 24 h; activation: stronger effect = higher value
Outline: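 Concentration–response screening used 1,200 1A2-DRE cells per well, 24 hr compound exposure (37 C, 5% CO2), and One-Glo luminescence as the AhR-driven CYP1A2 reporter signal.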

[12] = biological target: Peroxisome proliferator-activated receptor alpha (Homo sapiens) (UniProt Q07869); assay: qHTS assay for small molecule agonists of the peroxisome proliferator-activated receptor alpha (PPARalpha) signaling pathway (AID 651778; active = well fitted curve in the direction sought with a large enough effect; an effect the other way counts as inactive or inconclusive); conditions: PathHunter PPARalpha complementation, chemiluminescence, 6 h; stronger effect = higher value
Sequence of Peroxisome proliferator-activated receptor alpha (Homo sapiens) (Q07869 whole entry, looked up): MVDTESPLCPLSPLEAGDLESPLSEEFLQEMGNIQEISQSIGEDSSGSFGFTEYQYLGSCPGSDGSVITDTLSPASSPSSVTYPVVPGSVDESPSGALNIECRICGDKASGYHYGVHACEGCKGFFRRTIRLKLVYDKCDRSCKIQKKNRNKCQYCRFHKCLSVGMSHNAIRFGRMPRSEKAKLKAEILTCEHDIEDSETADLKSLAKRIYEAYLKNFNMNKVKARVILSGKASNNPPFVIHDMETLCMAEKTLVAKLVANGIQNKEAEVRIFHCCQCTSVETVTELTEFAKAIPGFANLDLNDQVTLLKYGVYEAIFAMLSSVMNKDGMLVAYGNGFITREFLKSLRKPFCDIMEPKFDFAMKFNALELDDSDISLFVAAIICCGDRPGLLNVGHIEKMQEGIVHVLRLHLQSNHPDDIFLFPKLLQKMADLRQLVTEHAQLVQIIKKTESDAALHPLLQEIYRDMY
Outline: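 Cells plated at 2,000/well and held overnight at 37 C, 5% CO2, then compound added by pin tool for 6 hr; after PathHunter detection reagent and 60 min at room temperature, chemiluminescence from enzyme complementation was read.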

[13] = qHTS assay for small molecule agonists of the antioxidant response element (ARE) signaling pathway measured by Nrf2-dependant transcriptional activity (AID 720636; active = well fitted curve in the direction sought with a large enough effect in the repeat runs; an effect the other way counts as inactive or inconclusive;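 note: HepG2 cells with an ARE-driven luciferase reporter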); conditions: ARE-luc HepG2, Nrf2 luciferase reporter, 16 h; series mostly up to 92.4 µM
Outline: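 Attachment 6 hr at 37 C, then compound versus DMSO vehicle for 16 hr in ARE-luc HepG2 cells (1% dialyzed FBS); luminescence recorded 30 min after ONE-Glo addition at room temperature.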

[14] = qHTS assay for small molecule antagonists of the retinoid-related orphan receptor gamma (ROR-gamma) signaling pathway - cell viability counter screen (AID 720652; active = well fitted curve in the direction sought with a large enough effect in the repeat runs; an effect the other way counts as inactive or inconclusive;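 note: CHO reporter cells with doxycycline-induced ROR-gamma expression; compound exposure lasted 16 hr before ATP read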); conditions: RORgamma reporter cell line viability counter screen; series mostly up to 92.2 µM
Outline: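 Steps: seed CHO cells bearing TET-inducible ROR and ROR response element-luciferase; rest 5 hr at 37 C; add compound, then doxycycline; incubate 16 hr; add CellTiter-Glo and read luminescence as ATP-based viability.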

[15] = qHTS assay for small molecule agonists of the antioxidant response element (ARE) signaling pathway measured by Nrf2-dependant transcriptional activity - cell viability counter screen (AID 720653; active = well fitted curve in the direction sought with a large enough effect in the repeat runs; an effect the other way counts as inactive or inconclusive); conditions: ARE-bla HepG2 viability, CellTiter-Glo ATP luminescence, 16 h; stronger effect = lower value
Outline: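 ARE-bla HepG2 cells (2,000/well) rested 5 hrs at 37C/5% CO2, then exposed to compounds in DMSO for 16 hrs. Viability was read in the same wells as intracellular ATP by luminescence, 30 min at room temperature after reagent addition.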

[16] = qHTS assay for small molecule disruptors of the mitochondrial membrane potential - 1 hr assay (AID 651754); conditions: series mostly up to 92.2 µM; note: nearly all actives have a fitted effect of over 35% in size
Outline: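 Loss of mitochondrial potential shifts the cationic dye from red mitochondrial aggregates to green cytoplasmic monomers. Cells (HepG2) are treated with compound for 1 hr before a 30 min dye incubation at 37C.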

[17] = biological target: Nuclear receptor ROR-gamma (Homo sapiens) (UniProt P51449); assay: qHTS assay for small molecule antagonists of the retinoid-related orphan receptor gamma (ROR-gamma) signaling pathway (AID 651802; active = well fitted curve in the direction sought with a large enough effect; an effect the other way counts as inactive or inconclusive;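 note: CHO cells with doxycycline-induced ROR-gamma expression; nearly all actives have a fitted effect of over 60% in size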); conditions: ROR-gamma antagonist cell reporter assay; series mostly up to 92.2 µM
Sequence of Nuclear receptor ROR-gamma (Homo sapiens) (P51449 whole entry, looked up): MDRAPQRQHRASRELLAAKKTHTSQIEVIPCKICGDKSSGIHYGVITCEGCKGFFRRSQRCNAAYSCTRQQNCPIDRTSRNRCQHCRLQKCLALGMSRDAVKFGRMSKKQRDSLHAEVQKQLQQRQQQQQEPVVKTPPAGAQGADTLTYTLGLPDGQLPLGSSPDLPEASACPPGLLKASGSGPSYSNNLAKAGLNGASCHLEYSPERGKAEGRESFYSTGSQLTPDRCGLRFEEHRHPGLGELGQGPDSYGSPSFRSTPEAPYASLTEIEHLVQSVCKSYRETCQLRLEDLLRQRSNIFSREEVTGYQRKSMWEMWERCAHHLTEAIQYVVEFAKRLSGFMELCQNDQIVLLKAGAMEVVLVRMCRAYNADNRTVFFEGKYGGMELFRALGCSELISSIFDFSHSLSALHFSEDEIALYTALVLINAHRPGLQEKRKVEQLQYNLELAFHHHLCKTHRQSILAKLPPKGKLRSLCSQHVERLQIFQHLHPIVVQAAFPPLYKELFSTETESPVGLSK
Outline: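 Steps: cells dispensed; compound or DMSO transferred by pin tool; doxycycline added to induce the ROR response element-driven luciferase; plates held 16hr at 37C; ONE-Glo added and luminescence measured.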

[18] = qHTS assay for small molecule activators of the nuclear factor-kappa B (NF-kB) signaling pathway (AID 651749; active = well fitted activation curve with a large enough effect in the signal ratio; the % refers to the signal ratio); conditions: NF-kB-bla ME-180 cells, beta-lactamase FRET ratio, 16 h; stronger effect = higher value
Outline: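 Human ME-180 cervical cells with an NF-kB-bla construct; compounds added via 23 nL pin transfer, DMSO as vehicle; incubation 16 hr. Reporter activity measured by FRET disruption.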

[19] = qHTS assay to identify small molecules that stimulate interleukin-8 (IL-8) secretion (AID 651758; active = well fitted activation curve with a large enough effect in the signal ratio; the % refers to the signal ratio); conditions: HTRF ratio (665/615); series mostly up to 92.2 µM
Outline: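 Quantitative HTS in THP-1 monocytic cells at 2000 cells per well, with 16 hrs compound incubation at 37 C. IL-8 in the medium was then quantified by HTRF immunoassay, read after 1-3 hrs at room temperature.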

[20] = biological target: Voltage-gated inwardly rectifying potassium channel KCNH2 (Homo sapiens) (UniProt Q12809); assay: qHTS Assay for Small Molecule Inhibitors of the Human hERG Channel Activity (AID 588834; active = well fitted curve in the direction sought with a large enough effect; an effect the other way counts as inactive or inconclusive;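 note: top concentration of the series differs between compounds; lower thallium flux fluorescence means stronger hERG block; nearly all actives have a fitted effect of over 50% in size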); conditions: U2OS BacMam hERG, FluxOR thallium flux fluorescence; series mostly up to 92.2 µM
Sequence of Voltage-gated inwardly rectifying potassium channel KCNH2 (Homo sapiens) (Q12809 whole entry, looked up): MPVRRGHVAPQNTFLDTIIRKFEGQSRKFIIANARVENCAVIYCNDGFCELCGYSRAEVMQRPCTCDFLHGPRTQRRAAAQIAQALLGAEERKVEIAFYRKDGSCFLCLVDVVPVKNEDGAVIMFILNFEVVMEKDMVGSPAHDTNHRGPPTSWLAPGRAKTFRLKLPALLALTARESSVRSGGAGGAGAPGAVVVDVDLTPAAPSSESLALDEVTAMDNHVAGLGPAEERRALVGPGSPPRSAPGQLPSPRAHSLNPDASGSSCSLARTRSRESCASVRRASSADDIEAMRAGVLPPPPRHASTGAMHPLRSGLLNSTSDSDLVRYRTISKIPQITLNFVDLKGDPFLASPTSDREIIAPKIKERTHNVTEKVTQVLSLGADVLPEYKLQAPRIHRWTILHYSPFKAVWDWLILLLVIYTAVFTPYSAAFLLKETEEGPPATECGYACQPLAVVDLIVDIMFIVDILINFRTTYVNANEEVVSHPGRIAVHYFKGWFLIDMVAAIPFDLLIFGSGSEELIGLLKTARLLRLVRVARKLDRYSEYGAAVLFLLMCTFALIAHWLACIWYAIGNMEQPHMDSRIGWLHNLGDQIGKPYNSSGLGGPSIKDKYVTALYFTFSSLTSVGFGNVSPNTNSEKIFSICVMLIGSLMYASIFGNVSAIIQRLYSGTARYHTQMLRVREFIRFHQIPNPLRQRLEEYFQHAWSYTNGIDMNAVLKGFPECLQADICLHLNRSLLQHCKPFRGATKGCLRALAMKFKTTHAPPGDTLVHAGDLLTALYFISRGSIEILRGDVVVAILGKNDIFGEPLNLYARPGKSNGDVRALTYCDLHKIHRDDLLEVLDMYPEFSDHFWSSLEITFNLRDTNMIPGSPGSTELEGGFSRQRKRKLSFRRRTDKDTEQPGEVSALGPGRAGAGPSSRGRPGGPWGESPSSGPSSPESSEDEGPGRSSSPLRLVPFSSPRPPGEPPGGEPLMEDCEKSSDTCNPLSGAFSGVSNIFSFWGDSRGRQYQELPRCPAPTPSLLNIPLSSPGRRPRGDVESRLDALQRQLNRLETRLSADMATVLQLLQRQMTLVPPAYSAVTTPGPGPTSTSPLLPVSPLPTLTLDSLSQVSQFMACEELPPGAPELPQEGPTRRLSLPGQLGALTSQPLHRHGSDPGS
Outline: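 Step 1: BacMam hERG transduction of U2OS, 4 hrs RT. Step 2: overnight 37 °C, plate 2000 cells/well, 4 hr. Step 3: FluxOR load, compound 10 min, stimulate, read fluorescence.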

## CC(C=O)Cc1ccc(C(C)(C)C)cc1 (configuration not stated)
[1]
  max response: -4.78% and -12.5%
[2]
  outcome: inactive
[3]
  outcome: inactive
[4]
  max response: 2.84% and -3.45%
[5]
  max response: -0.768% (inactive) and 2.1% (inactive)
[6]
  activity change % (negative = inhibition): 4.73% (inactive) and 0.44% (inactive)
[7]
  Potency: inactive
[8]
  activation: 3.13% (inactive) and -1.47% (inactive)
[9]
  Potency: inactive
[10]
  Potency: inactive
[11]
  activation: 0.301% (inactive) and -1.84% (inactive)
[12]
  max response: -2% (inactive) and -1.24% (inactive)
[13]
  outcome: inactive
[14]
  Potency: inactive
[15]
  max response: -4.71% (inactive) and -17.8% (inactive)

## O=C1OC(=O)c2c(Cl)c(Cl)c(Cl)c(Cl)c21
[1]
  max response: -5.89% and -6.44%
[2]
  outcome: inactive
[3]
  outcome: inactive
[4]
  max response: -4.9% and 1.94%
[5]
  max response: 0.977% (inactive) and -5.45% (inactive)
[6]
  activity change % (negative = inhibition): -1.32% (inactive) and -1.29% (inactive)
[7]
  Potency: inactive
[8]
  activation: -2.26% (inactive) and 13.1% (inactive)
[16]
  Potency: inactive
[9]
  Potency: inactive
[10]
  Potency: inactive
[11]
  activation: 0.646% (inactive) and 1.03% (inactive)
[12]
  max response: 0.893% (inactive) and -0.287% (inactive)
[17]
  Potency: inactive
[13]
  outcome: inactive
[14]
  Potency: inactive
[15]
  max response: 1.45% (inactive) and 13.5% (inactive)

## COc1cccc2sc(N)nc12
[1]
  max response: 2.8%
[2]
  outcome: inactive
[3]
  outcome: inactive
[4]
  max response: -11.1%
[5]
  max response: -10.9% (inactive)
[6]
  activity change % (negative = inhibition): -20.5% (inactive)
[7]
  Potency: inactive
[18]
  activation: 0.198% (inactive)
[16]
  Potency: inactive
[10]
  Potency: inactive
[17]
  Potency: inactive
[13]
  outcome: inactive
[14]
  Potency: inactive

## CCC(=O)/C=C/C1C(C)=CCCC1(C)C (configuration not stated)
[1]
  max response: -9.1%
[2]
  outcome: inactive
[3]
  outcome: inactive
[4]
  max response: -4%
[5]
  max response: 2.33% (inactive)
[6]
  activity change % (negative = inhibition): -4.67% (inactive)
[8]
  activation: -2.61% (inactive)
[16]
  Potency: inactive
[9]
  Potency: inactive
[10]
  Potency: inactive
[19]
  Potency: inactive
[11]
  activation: -0.103% (inactive)
[12]
  max response: 0.561% (inactive)
[13]
  outcome: inactive
[14]
  Potency: inactive
[15]
  max response: 0.358% (inactive)

## C(=C/c1ccccc1)/c1ccccc1
[1]
  max response: -10%
[2]
  outcome: inactive
[3]
  outcome: inactive
[4]
  max response: -6.97%
[5]
  max response: -3.93% (inactive)
[6]
  activity change % (negative = inhibition): -6.07% (inactive)
[8]
  activation: -2.17% (inactive)
[18]
  activation: -0.123% (inactive)
[16]
  Potency: inactive
[9]
  Potency: inactive
[10]
  Potency: inactive
[11]
  activation: 1.55% (inactive)
[12]
  max response: 5.49% (inactive)
[17]
  Potency: inactive
[13]
  outcome: inactive
[14]
  Potency: inactive
[15]
  max response: 5.32% (inactive)

## O=C1CCCCC1
[1]
  max response: -9.55%
[2]
  outcome: inactive
[3]
  outcome: inactive
[4]
  max response: -8.36%
[5]
  max response: -0.633% (inactive)
[6]
  activity change % (negative = inhibition): -11.2% (inactive)
[7]
  Potency: inactive
[18]
  activation: -1.28% (inactive)
[16]
  Potency: inactive
[9]
  Potency: inactive
[10]
  Potency: inactive
[19]
  Potency: inactive
[11]
  activation: -0.681% (inactive)
[12]
  max response: -2.26% (inactive)
[17]
  Potency: inactive
[13]
  outcome: inactive
[14]
  Potency: inactive
[15]
  max response: 5.45% (inactive)

## Cc1cccc2sc(N)nc12
[1]
  max response: -1.76%
[2]
  outcome: inactive
[3]
  outcome: inactive
[4]
  max response: -5.71%
[5]
  max response: 1.45% (inactive)
[20]
  Potency: inactive
[7]
  Potency: 15 µM (active)
[8]
  activation: 2.1% (inactive)
[18]
  activation: 0.512% (inactive)
[9]
  Potency: inactive
[10]
  Potency: inactive
[12]
  max response: -1.18% (inactive)
[17]
  Potency: inactive
[13]
  outcome: inactive
[14]
  Potency: inactive
[15]
  max response: -5.19% (inactive)
